The whole screen tested about 39,000 compounds, of which about 3,300 (8.5%) were called active. The entries come from a sample that favours actives as a whole.

This test relates to HepG2. Briefly: cytotoxicity call (relative viability < 0.9). The conditions noted are these: 10 µM.
For `CO[C@@H](CCO)[C@@H](O)c1ccc(O)c(F)c1`, the cytotoxicity call is “inactive”.
With `CCCN(C)C[C@H]1OCCCC[C@H](C)Oc2ccc(NS(=O)(=O)c3ccc(Cl)cc3)cc2C(=O)N([C@@H](C)CO)C[C@H]1C` the entry was “inactive”; with `CS(=O)(=O)N1CCOC[C@@]2(C1)CN(S(=O)(=O)C1CC1)CCO2`, “inactive”.
For the compound `COc1cc(C=CC(N)=O)cc(OC)c1OC`, the cytotoxicity call was “active”.
With `C[C@@H]1CCCCO[C@H](CN(C)C(=O)CCC(F)(F)F)[C@H](C)CN([C@H](C)CO)C(=O)c2cc(NS(=O)(=O)c3ccccc3)ccc2O1` the entry was “inactive”; with `CC(C)NC(=O)Nc1ccc2c(c1)C(=O)N([C@H](C)CO)C[C@H](C)[C@H](CN(C)C(=O)Nc1ccc(C(F)(F)F)cc1)OCCCC[C@H](C)O2`, “inactive”.
To `C[C@@H]1CCCCO[C@@H](CN(C)S(=O)(=O)c2ccc(Cl)cc2)[C@H](C)CN([C@H](C)CO)C(=O)c2cc(NC(=O)NC3CCCCC3)ccc2O1` belongs “active”; to `C[C@@H]1CCCCO[C@@H](CN(C)S(=O)(=O)c2cccs2)[C@H](C)CN([C@H](C)CO)C(=O)c2cc(NS(=O)(=O)c3cn(C)cn3)ccc2O1`, “inactive”.
To `O=C(O)c1nn(Cc2ccccc2)nc1C(=O)O` belongs “active”; to `O=C(C[C@H]1C=C[C@@H](NC(=O)CN2CCOCC2)[C@H](CO)O1)NCCc1ccncc1`, “inactive”; to `NNS(=O)(=O)c1ccc(Oc2ccc(S(=O)(=O)NN)cc2)cc1`, “active”.
In the case of `COc1ccc(CN(C)C[C@@H]2Oc3c(NS(=O)(=O)c4cn(C)cn4)cccc3C(=O)N([C@@H](C)CO)C[C@H]2C)cc1`, the cytotoxicity call is “inactive”.
With `C[C@H](CO)N1C[C@H](C)[C@@H](CN(C)Cc2ccc(C(F)(F)F)cc2)Oc2c(NC(=O)Nc3ccc4c(c3)OCO4)cccc2C1=O` the entry was “inactive”; with `O=C(C[C@@H]1CC[C@@H]2[C@H](COC[C@@H](O)CN2C(=O)c2ccccc2)O1)NCCCN1CCOCC1`, “inactive”; with `COc1cc(N2CCC(N)CC2)ccc1Nc1ncc(Cl)c(-c2c[nH]c3ccccc23)n1`, “active”.
With `COc1ccc(S(=O)(=O)Nc2ccc3c(c2)C(=O)N([C@@H](C)CO)C[C@@H](C)[C@@H](CN(C)Cc2ccc4c(c2)OCO4)OCCCC[C@H](C)O3)cc1` the entry was “inactive”.
To `C[C@H](CO)N1C[C@H](C)[C@@H](CN(C)S(=O)(=O)c2ccc(F)cc2)Oc2ccc(NS(=O)(=O)c3cccs3)cc2CC1=O` belongs “inactive”; to `CN1CCN(C(=O)C[C@@H]2CC[C@@H]3[C@H](COc4ccc(NC(=O)C5CCOCC5)cc4C(=O)N3C)O2)CC1`, “inactive”.
Turning to `C[C@@H]1CN([C@@H](C)CO)C(=O)Cc2cc(NC(=O)Nc3cccc4ccccc34)ccc2O[C@@H]1CN(C)Cc1ccccc1`, the cytotoxicity call was “active”.
To `C[C@@H]1CCCCO[C@@H](CN(C)Cc2ccc(Cl)c(Cl)c2)[C@@H](C)CN([C@H](C)CO)C(=O)c2cc(NC(=O)Nc3ccc4c(c3)OCO4)ccc2O1` belongs “inactive”; to `Cc1ccc(S(=O)(=O)N(C)C[C@H]2Oc3c(NC(=O)c4ccncc4)cccc3C(=O)N([C@H](C)CO)C[C@@H]2C)cc1`, “inactive”; to `COCCOC(=O)N1C(=O)[C@@]2(c3cc(C#CC4=CCCCC4)ccc31)[C@H](C(=O)NC[C@H](O)c1ccccc1)[C@H]1C(=O)O[C@H](c3ccccc3)[C@H](c3ccccc3)N1[C@@H]2c1ccc(O)cc1`, “inactive”.
Turning to `Cc1ccc(S(=O)(=O)Nc2ccc3c(c2)C(=O)N([C@H](C)CO)C[C@H](C)[C@H](CN(C)Cc2ccc(-c4ccccc4)cc2)O3)cc1`, the cytotoxicity call is “active”.
To `C[C@@H]1CN([C@@H](C)CO)C(=O)c2cc(NC(=O)Nc3ccc4c(c3)OCO4)ccc2O[C@@H](C)CCCCO[C@H]1CN(C)Cc1ccc2c(c1)OCO2` belongs “inactive”; to `C[C@@H]1CN([C@@H](C)CO)C(=O)c2cc(NS(=O)(=O)c3ccc(Cl)cc3)ccc2O[C@@H](C)CCCCO[C@@H]1CN(C)Cc1ccc2c(c1)OCO2`, “inactive”.
Take `CNC(=O)C[C@H]1CC[C@@H]2[C@H](COc3ccc(NC(=O)c4ccc(C(F)(F)F)cc4)cc3C(=O)N2C)O1`: the cytotoxicity call was “inactive”.
As to `Cc1noc(C)c1NC(=O)N(C)C[C@@H]1Oc2ccc(NC(=O)Cn3cnnn3)cc2C(=O)N([C@@H](C)CO)C[C@H]1C`, the cytotoxicity call is “inactive”.
To `C[C@H]1CN([C@@H](C)CO)C(=O)c2cccc(NC(=O)c3ccc(-c4nccs4)cc3)c2O[C@@H]1CN(C)S(=O)(=O)c1cn(C)cn1` belongs “inactive”; to `C[C@@H]1CN([C@@H](C)CO)C(=O)Cc2cc(NC(=O)c3ccncc3)ccc2O[C@@H]1CN(C)S(=O)(=O)c1cn(C)cn1`, “inactive”.
With `CC(C)(C)OC(=O)Nc1cccc([C@@H]2CC(=O)N(C(=O)OCc3ccccc3)[C@@H]2C(=O)Nc2cccc3cccnc23)c1` the entry was “inactive”; with `C[C@@H]1CN([C@@H](C)CO)S(=O)(=O)c2ccc(-c3ccncc3)cc2O[C@@H]1CN(C)C(=O)c1cccc(F)c1`, “inactive”; with `COC(=O)C1=C(C)NC(C)=C(C(=O)OC)C1`, “inactive”.
`Cc1ccc(S(=O)(=O)Nc2ccc3c(c2)C(=O)N([C@@H](C)CO)C[C@H](C)[C@@H](CN(C)Cc2ccc(Oc4ccccc4)cc2)O3)cc1`: the cytotoxicity call was “inactive”.
With `CCOc1ccccc1C(N)=O` the entry was “inactive”; with `C[C@H]1CN([C@@H](C)CO)C(=O)Cc2cc(NS(=O)(=O)c3ccc(Cl)cc3)ccc2O[C@H]1CN(C)Cc1ccc(-c2ccccc2)cc1`, “active”.
To `C[C@@H]1CN([C@@H](C)CO)C(=O)Cc2cc(NS(=O)(=O)c3ccc(Cl)cc3)ccc2O[C@@H]1CN(C)Cc1ccc(Cl)c(Cl)c1` belongs “active”; to `CN(C)CC/C=C1/c2ccccc2Sc2ccc(Cl)cc21`, “active”.
Regarding `Cc1noc(C)c1NC(=O)N(C)C[C@H]1OCCCC[C@H](C)Oc2ccc(NC(=O)c3ccccc3)cc2C(=O)N([C@H](C)CO)C[C@@H]1C`, the cytotoxicity call was “inactive”.
To `COc1ccccc1CN1C(=O)c2ccccc2[C@](Cc2ccccc2I)(C(=O)NCC(C)C)[C@@H]1c1ccc(CO)cc1` belongs “inactive”.
Take `C[C@@H]1CN([C@@H](C)CO)C(=O)c2cc(NC(=O)Cc3cn(C)c4ccccc34)ccc2O[C@@H]1CN(C)Cc1ccc(Cl)c(Cl)c1`: the cytotoxicity call was “active”.
With `C[C@H]1CCCCO[C@H](CN(C)C(=O)NC2CCCCC2)[C@@H](C)CN([C@@H](C)CO)C(=O)c2cc(NS(=O)(=O)c3ccccc3)ccc2O1` the entry was “inactive”; with `COc1ccc(CN(C)C[C@@H]2OCCCC[C@@H](C)Oc3ccc(NS(=O)(=O)c4c(C)noc4C)cc3C(=O)N([C@H](C)CO)C[C@H]2C)cc1`, “inactive”; with `C[C@@H]1CN([C@@H](C)CO)C(=O)c2cccc(NC(=O)c3nc4ccccc4s3)c2O[C@H]1CN(C)Cc1ccc(C(=O)Nc2ccccc2N)cc1`, “inactive”.
Regarding `CN(CCOc1ccc(CC2SC(=O)NC2=O)cc1)c1ccccn1.O=C(O)C=CC(=O)O` (stereo unspecified), the cytotoxicity call is “active”.
With `COc1ccc(CN(C)C[C@H]2OCCCC[C@H](C)Oc3ccc(NC(=O)Nc4ccc(F)cc4)cc3C(=O)N([C@H](C)CO)C[C@@H]2C)cc1` the entry was “inactive”; with `C[C@H]1CN([C@@H](C)CO)S(=O)(=O)c2ccc(C#CC3CCCC3)cc2O[C@H]1CN(C)Cc1cncnc1`, “inactive”.
With `CN[C@H]1CCS(=O)(=O)C1` the entry was “inactive”; with `C[C@H](CO)N1C[C@H](C)[C@@H](CN(C)Cc2ccccc2)Oc2c(NC(=O)c3cnccn3)cccc2C1=O`, “inactive”.
With `C[C@@H]1CN([C@H](C)CO)C(=O)c2cc(NC(=O)Nc3ccc(C(F)(F)F)cc3)ccc2O[C@@H](C)CCCCO[C@@H]1CN(C)S(=O)(=O)c1ccc(Cl)cc1` the entry was “inactive”; with `CCCC#Cc1ccc2c(c1)O[C@@H](CN(C)S(=O)(=O)c1cccc(OC)c1)[C@@H](C)CN([C@H](C)CO)S2(=O)=O`, “inactive”; with `COc1ccc(S(=O)(=O)Nc2ccc3c(c2)C(=O)N([C@H](C)CO)C[C@H](C)[C@H](CN(C)C(=O)C2CCCCC2)OCCCC[C@H](C)O3)cc1`, “active”.
Turning to `C[C@H](CO)N1C[C@H](C)[C@H](CN(C)Cc2ccc(C(F)(F)F)cc2)Oc2ccc(NS(C)(=O)=O)cc2CC1=O`, the cytotoxicity call is “inactive”.
With `C[C@@H]1CN([C@H](C)CO)C(=O)c2cc(NS(C)(=O)=O)ccc2O[C@H]1CN(C)C(=O)Nc1ccc2c(c1)OCO2` the entry was “inactive”.
For `C[C@H]1CCCCO[C@@H](CN(C)Cc2ccc(Cl)c(Cl)c2)[C@@H](C)CN([C@@H](C)CO)C(=O)c2cc(NC(=O)Nc3ccc(C(F)(F)F)cc3)ccc2O1`, the cytotoxicity call was “inactive”.
To `Cc1noc(C)c1NC(=O)Nc1ccc2c(c1)C(=O)N([C@@H](C)CO)C[C@H](C)[C@@H](CN(C)C(=O)C1CCCCC1)OCCCC[C@@H](C)O2` belongs “inactive”; to `Cc1ccc(C(=O)CCNc2ccc3c(c2)oc2ccccc23)o1`, “inactive”; to `C[C@@H]1CN([C@@H](C)CO)C(=O)c2cccc(NS(=O)(=O)c3ccccc3)c2O[C@@H]1CN(C)S(=O)(=O)c1cn(C)cn1`, “inactive”.
`C[C@@H]1CN([C@@H](C)CO)S(=O)(=O)c2ccc(C#Cc3ccncc3)cc2O[C@H]1CN(C)C(=O)c1ccncc1`: the cytotoxicity call is “inactive”.
To `CC(C)NC(=O)N(C)C[C@H]1Oc2c(NC(=O)NC3CCCCC3)cccc2C(=O)N([C@H](C)CO)C[C@H]1C` belongs “inactive”.
Turning to `CN(C)CC(=O)N[C@H]1CC[C@@H](CC(=O)NCCN2CCCCC2)O[C@@H]1CO`, the cytotoxicity call was “inactive”.
To `Cc1ccc(S(=O)(=O)Nc2cccc3c2O[C@H](CN(C)S(=O)(=O)c2cn(C)cn2)[C@@H](C)CN([C@@H](C)CO)C3=O)cc1` belongs “inactive”; to `COC(=O)C[C@H]1O[C@]2(C(=O)N(Cc3ccccc3)c3ccc(I)cc32)[C@@H](C)[C@@H]1[Si](C)(C)c1ccc(OC)cc1`, “inactive”; to `C[C@@H]1CN([C@@H](C)CO)C(=O)c2cc(NS(=O)(=O)c3cccs3)ccc2O[C@@H](C)CCCCO[C@@H]1CN(C)C(=O)c1ccccc1`, “inactive”.
In the case of `O=C(C=Cc1ccccc1)c1ccc(O)cc1`, the cytotoxicity call was “active”.
To `COc1ccc(NC(=O)Nc2ccc3c(c2)C(=O)N([C@@H](C)CO)C[C@@H](C)[C@@H](CN(C)Cc2ccncc2)OCCCC[C@@H](C)O3)cc1` belongs “inactive”; to `C[C@@H]1CN([C@@H](C)CO)C(=O)c2c(c3ccccc3n2C)-c2ccccc2CO[C@H]1CN(C)Cc1cccc(C(F)(F)F)c1`, “inactive”.

Values taken from the antibiotic and cytotoxicity screens of Wong et al. (2023).
